# ELG1 genotoxic = qHTS screen for small molecules that induce genotoxicity in human embryonic kidney (HEK293T) cells expressing luciferase-tagged ELG1 | HEK293T ELG1-luciferase reporter, luminescence, 16 h | Potency, µM (highest dose often 46 µM), without a hit: at the top dose activity change, positive = activation, usual class: activators | 330,000 compounds, 1.3% hits; further: % of control where 0% means no effect; nearly all actives have a fitted effect of over 60% in size
#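 HEK293T cells expressing luciferase-tagged ELG1 were exposed to compound or DMSO vehicle for 16 hr at 37 °C and 5% CO2. Luciferase activity was then measured with ONE-Glo after 30 min at room temperature.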
# NPC1 prom act = qHTS Assay for NPC1 Promoter Activators; Huh7 NPC1 promoter luciferase reporter, 24 h; Potency, µM (series often up to 9.22 µM), for the others: at the top dose activation, most hits filed as activators; 320,000 compounds, 2.4% hits; further: % of control where 0% means no effect; nearly all actives have a fitted effect of over 60% in size
#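 Luminescence from an NPC1 promoter-driven luciferase reporter in stably transfected Huh7 cells was measured after 24 h compound treatment at 37 °C, followed by 10 min ambient incubation with luciferase detection reagent.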
# Rab9 prom act = qHTS Assay for Rab9 Promoter Activators; Huh7 Rab9 promoter-luciferase reporter, luminescence, 24 h; 320,000 compounds, 2.8% hits; Potency, µM (doses to about 9.22 µM), without a hit: at the top dose activation, negative = inhibition, usual class: activators; further: % of control where 0% means no effect; nearly all actives have a fitted effect of over 60% in size
#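 Rab9 promoter-driven luciferase in stably transfected Huh7 cells; 1500 cells/well rested 2 h, exposed to compound in DMSO for 24 h at 37 °C, 5% CO2. Luminescence read 10 min after adding luciferase reagent at ambient temperature.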
# SMN2 splice up = qHTS Assay for Enhancers of SMN2 Splice Variant Expression. HEK293 SMN2-luciferase splicing reporter, luminescence, 30-36 h. AID 1458, 2008. Potency, µM (series often up to 46.1 µM), for inactives: at the top dose activity change, positive = activation, actives largely listed as activators. 210,000 compounds, 2.8% hits; further: % of control where 0% means no effect; nearly all actives have a fitted effect of over 55% in size
#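 HEK293 cells carry an SMN2 minigene-luciferase reporter in which exon 7 inclusion puts luciferase in frame. Cells were seeded at 2000 cells/well, attached for 10-12 hours, then exposed to compounds for 30-36 hours at 37C before ONE-Glo luminescence.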
# FLuc modulator = qHTS profiling assay for firefly luciferase inhibitor/activator using purifed enzyme and Km concentrations of substrates (counterscreen for miR-21 project). Luciferin 4-monooxygenase (Photinus pyralis), P08659. purified FLuc, Km substrates, luminescence inhibition. Potency, µM (titrated, usually from 57.5 µM), without a hit: top-dose activity change, negative = inhibition, actives largely listed as inhibitors. 360,000 compounds, 6.9% hits. AID 588342, 2011;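 further: plate controls were vehicle for no effect and reference inhibitor for full effect; nearly all actives have a fitted effect of over 55% in size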
# Target sequence (P08659 whole entry, looked up): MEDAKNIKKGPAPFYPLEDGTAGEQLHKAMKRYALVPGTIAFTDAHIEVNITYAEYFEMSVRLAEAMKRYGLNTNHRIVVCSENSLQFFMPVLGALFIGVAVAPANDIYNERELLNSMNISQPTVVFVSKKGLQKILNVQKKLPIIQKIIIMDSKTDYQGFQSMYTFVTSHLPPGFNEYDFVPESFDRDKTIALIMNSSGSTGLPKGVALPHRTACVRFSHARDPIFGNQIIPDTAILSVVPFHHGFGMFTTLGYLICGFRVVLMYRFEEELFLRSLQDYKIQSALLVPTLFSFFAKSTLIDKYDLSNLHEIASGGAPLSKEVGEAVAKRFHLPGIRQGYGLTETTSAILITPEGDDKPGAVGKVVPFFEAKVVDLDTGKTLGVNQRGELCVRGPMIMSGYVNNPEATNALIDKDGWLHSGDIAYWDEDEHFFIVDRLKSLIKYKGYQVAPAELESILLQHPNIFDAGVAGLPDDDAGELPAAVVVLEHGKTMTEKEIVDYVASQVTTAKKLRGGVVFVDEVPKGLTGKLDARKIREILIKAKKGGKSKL
#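 Purified P. pyralis luciferase, 10 nM final, with Km-level 10 uM D-luciferin and 10 uM ATP in 50 mM Tris acetate pH 7.5, 10 mM Mg acetate, 0.01% Tween-20, 0.05% BSA; 6-point qHTS titration about 60 µM downward; luminescence read.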
# Active calls of the source: *; u = inconclusive; x = not tested or not shown; [ ] = dose if it differs, or a comment. Shown are actives, neighbours in structure and some others; about 7.5% of the full set was active somewhere. The call rests on the fitted dose curve; in most records, active means well fitted curve in the direction sought with a large enough effect; inconclusive means small, poorly fitted or top-dose-only effect, or another doubt; inactive means no such curve, though single readings can be large; an effect the other way counts as inactive or inconclusive. Potency means the concentration at half of the fitted maximal effect.
SMILES,ELG1 genotoxic,NPC1 prom act,Rab9 prom act,SMN2 splice up,FLuc modulator
CCn1nnc2cc(C(=O)Nc3cc(OC)cc(OC)c3)ccc21,u,13%,24%,x,17µM*
C/C(=N\NC(=O)c1c(Cl)c(C)nn1C)c1cccc(NC(=O)C2CCCC2)c1,-4%,-3%,2%,x,17µM*
COc1ccc2c(c1)CC(NC(=O)Nc1c(C)cc(C)cc1C)CO2 (stereo not given),x,x,x,x,4%
O=C(Nc1ccccc1F)Nc1ccc([N+](=O)[O-])cc1Cl,4%,u,4µM*,x,u
N#C/C(=C\c1ccc(OCC(N)=O)cc1)S(=O)(=O)c1ccccc1,0%,-3%,-8%,10%,3%
CCOC(=O)c1cc(NC(=O)COC)ccc1O,1%,-4%,-5%,x,1%
Oc1c(Br)cc(Br)cc1-c1nc2ccccc2s1,x,x,x,-4%,7.6µM*
COC(=O)c1sc2cccc(F)c2c1S(=O)(=O)N1CCN(c2ccccc2OC)CC1,x,x,x,x,-3%
CC(=O)Nc1nnc(SCc2cccc(F)c2)s1,u,15%,20%,x,-10%
COc1ccc(C(CNC(=O)c2oc3ccc(OC)cc3c2C)N2CCCC2)cc1 (stereo not given),0%,-2%,-13%,x,-8%
COc1cc(/C=N/NC(=O)c2ccc3nc[nH]c3c2)cc(OC)c1OC,-4%,-10%,-7%,x,12µM*
O=C(O)c1ccccc1-c1csc(-c2ccccc2)n1,u,u,4µM*,u,15µM*
COC(=O)C1=C(C)N(Cc2ccccc2)C(=NCCCCO)N[C@H]1CCc1ccccc1,-5%,-3%,0%,x,0%
COc1ccc(CC(=O)NNc2ncnc3c2cnn3-c2ccccc2)cc1,4%,-3%,-3%,2%,1%
COCCNC(=O)/C(C#N)=C/c1ccc(N2CCOCC2)o1,-1%,1%,-2%,8%,-10%
O=C(NNC(=O)c1cccs1)c1cccnc1,1%,2%,3%,x,6%
Cc1ccc(C)c(OCc2nnc(N)s2)c1,0%,0%,-2%,12%,-16%
COc1ccc(NC(=O)/C(=C\c2ccc(OC)c(OC)c2)NC(=O)c2ccco2)cc1,-1%,-1%,-3%,x,-1%
CCCN1CCC(=O)N([C@H](CSc2ccccc2)CC(C)C)CC1,u,3.2µM*,3.2µM*,x,21µM*
Cc1nc(N)sc1N=Nc1ccc(F)cc1,12µM*,u,u,12%,12µM*
COc1ccc(C(=O)Nc2nnc(-c3cccs3)s2)cc1,0.52µM*,1µM*,0.79µM*,7.1µM*,1.2µM*
O=C(NNC1=C(C(=O)C(F)(F)F)CCC1)c1ccccc1Cl,-2%,-5%,-15%,10%,2%
Cc1cccc(NC(=O)CN(C)C(=O)c2ccc3ccccc3n2)c1C,2%,15%,26%,x,u
CCN1/C(=C/C=C/c2oc3ccc(-c4ccccc4)cc3[n+]2CC)Oc2ccc(-c3ccccc3)cc21,-13%,-44%,-73%,x,u
CCCn1c(CCc2ccccc2)n[nH]c1=S,0%,-2%,-4%,x,2%
SMILES,ELG1 genotoxic,NPC1 prom act,Rab9 prom act,SMN2 splice up,FLuc modulator
FC(F)(F)c1cc(Cl)c2nc(-c3ccccc3)cn2c1,u,u,u,14µM*,1.9µM*
CCSc1nc2sc3c(c2c(=O)n1-c1ccccc1C)CCN(C)C3,-3%,1%,-4%,x,-1%
COc1ccc(-c2csc(COC(=O)C(C)(C)C)n2)cc1,6%,24%,u,x,2.4µM*
Cc1ccccc1OCc1nnc(SCC(=O)Nc2ccc(N3CCOCC3)c(Cl)c2)n1C,-1%,4%,-2%,-1%,19µM*
Cc1cc(C)nc(NS(=O)(=O)c2ccc(NC(=O)CSc3nc(-c4ccccc4)c(C#N)c(=O)[nH]3)cc2)n1,6%,-2%,2%,-20%,11µM*
Cc1ccc(NC(=O)Nc2ccc3c(c2)nnn3C)cc1C,13%,u,u,x,-7%
Cc1c(NC(=O)/C(C#N)=C/c2ccc(-c3cccc(Cl)c3)o2)c(=O)n(-c2ccccc2)n1C,-14%,-4%,-3%,-25%,-14%
Cc1oc(-c2ccccc2F)nc1CSc1nnc(C)n2c1cc1occc12,x,x,x,x,-1%
COc1ccc(CNc2nc3ccccc3n2C)c(O)c1,u,2.5µM*,3.2µM*,x,8.5µM*
Cc1ccc(S(=O)(=O)N2CCOCC2)cc1C(=O)OCC(=O)c1ccc(Br)cc1,-3%,0%,-4%,x,3.8µM*
COc1ccc2c(c1)CCc1c(C(=O)NCCN3CCOCC3)noc1-2,2%,-1%,-3%,-6%,-16%
Cc1cc(-n2c(C)cc(C(=O)COc3ccc4ccc(=O)oc4c3)c2C)no1,-2%,-1%,7%,-15%,17µM*
Cc1cccc(-n2ncc3c(N)ncnc32)c1,u,u,u,5%,u
Cc1cc(Cl)ccc1NC(=S)Nc1ccccn1,6%,u,u,u,-16%
NC(=O)c1cccnc1Nc1cccc([N+](=O)[O-])c1,u,4µM*,1.8µM*,x,15µM*
CC1=Nc2ccc3ccccc3c2C1(C)C,-1%,-4%,-2%,4%,-19%
O=C(/C=C/c1ccccc1)NCCC1=CCCCC1,u,u,2.8µM*,11µM*,9.5µM*
O=C(c1c(F)cccc1F)N1CCN(CCOc2ccccc2)CC1,-15%,-4%,-1%,x,3%
COC(=O)CSc1nnc(-c2ccc(OC)cc2OC)o1,6%,3%,-1%,-1%,21µM*
Cc1cc(C)c2c(c1)N[C@H](c1cccs1)[C@@H]1CCO[C@H]21,0%,-4%,0%,x,2%
CCCCN(C(=O)c1ccc(NC2CC2)c([N+](=O)[O-])c1)c1c(N)n(CC(C)C)c(=O)[nH]c1=O,-2%,-3%,-2%,x,1%
Cc1ccc2c(c1)CCCN2C(=O)c1ccc2c(c1)OCO2,-2%,-2%,3%,-7%,-1%
CCCN1C/C(=C/c2ccc3c(c2)OCO3)C(=O)/C(=C/c2ccc3c(c2)OCO3)C1,-19%,-11%,-25%,-73%,-1%
CCCn1nnc(NC(=O)c2cc3ccccc3o2)n1,5.8µM*,2.5µM*,u,10µM*,19µM*
N#C/C(=C\c1ccc(OCCN2CCOCC2)cc1)C(=O)Nc1ccccc1,2%,-5%,5%,x,-6%
CN(C)c1ccc(C2N([C@H](C#N)c3ccc(N(C)C)cc3)CCCN2[C@@H](C#N)c2ccc(N(C)C)cc2)cc1 (stereo not given in full),x,x,x,-8%[9.22 µM],x
COc1ccccc1-c1nnc(Nc2nc3c(OC)cccc3s2)o1,14%,-5%,3%,-13%,2.7µM*
Cc1nonc1C1CCCN1C(=O)c1cc(COc2ccc(F)cc2Cl)on1 (stereo not given),3%,1%,0%,x,u
CCOC(=O)C1CCCN(C(=O)c2cn(C)c3ccc(S(=O)(=O)N4CCCC4)cc3c2=O)C1 (stereo not given),2%,0%,-8%,11µM*,-1%
